Data as given in PubChem BioAssay.
Active and inactive are the calls of the source.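 How the source made its calls: active means primary screen active and over 50% activation in each of two duplicate runs; inactive means the rest.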

Test system: transient receptor potential cation channel C4 beta (TRPC4), mouse
Test: TRPC4 cation channel opening, second retest – cell-based, second round, Fluo4, HEK293 TRPC4beta/mu-opioid, 1 µM, confirmation (AID 2461)
Conditions: Fluo4 calcium fluorescence, at 1 µM

outcome, inactive:
CCCc1nc2oc3c(NCCCN(C)C)ncnc3c2c2c1CCCC2
O=C(/C=C/c1ccc(Cl)cc1)N(Cc1ccccc1)C1CCS(=O)(=O)C1 (centres undefined)
COc1ccc(NS(=O)(=O)c2ccc3ccccc3c2)c2ncccc12
CN(C)S(=O)(=O)N1CCC(CCCC2CCN(S(=O)(=O)N(C)C)CC2)CC1
COc1cc(C2(c3ccc(O)c(OC)c3)C(=O)Nc3c(C)cc(Br)cc32)ccc1O
COC(=O)C(CC(=O)Nc1cc(C)ccc1C)Nc1ccccc1OC (centres undefined)
CC(C)CCc1noc(CN2CCN(c3ccc(Cl)cn3)CC2)n1
Cc1cc(OCCN2CCCC2)ccc1[N+](=O)[O-]
CSc1ccc(S(=O)(=O)NCC(=O)OCC(=O)N(C)Cc2ccccc2)cc1[N+](=O)[O-]
O=C(COC(=O)c1ccccc1C(=O)N1CCN(c2ccccc2)CC1)Nc1ccc(F)cc1
CCCCCCCCCC[n+]1cccc2c3ccccc3ccc21
Cc1nn(-c2cc(C(F)(F)F)ccc2Cl)c2nc(C(Cl)(Cl)Cl)[nH]c(=O)c12
Cc1cc2oc(C(=O)N(Cc3cccs3)C3CCS(=O)(=O)C3)cc(=O)c2cc1Cl (centres undefined)
CN(C)CCCN(C(=O)CCc1ccccc1)c1nc2ccc(F)cc2s1
Cc1ccc(C(=O)O)cc1N=Cc1cc(Br)cc(Br)c1O
N=c1c2c3c(sc2ncn1Cc1ccccc1)CCCC3
Cn1c2ccccc2c(=O)c2c(=O)n(-c3ccccc3)c(-c3ccc(C(C)(C)C)cc3)nc21
CCCNc1nc2ccccc2n2c(C)nnc12
CC(C)NS(=O)(=O)c1ccc(NC(=O)C(C)Oc2ccc(C(=O)c3ccccc3)cc2)cc1 (centres undefined)
O=C1C=CC(=O)N1CCNc1ncc(C(F)(F)F)cc1Cl
CCN1CCN(c2ccc(S(=O)(=O)N3CCCCC3)cc2NC(=O)c2cccc(F)c2)CC1
CCn1c2ccc(F)cc2c2nnc(NN)nc21
CCCN1Cc2cccc(C(=O)N3CCN(c4cc(Cl)ccc4C)CC3)c2C1=O
Cc1ccc2c(c1)C1CN(C)CCC1N2C(=S)NC(=O)c1ccc(Br)cc1 (centres undefined)
CCCCN(CC)CCCNC(=O)c1cc2cc3ccc(C)cc3nc2o1
COc1cc(NC(=O)CSc2ncnc3sc4c(c23)CCC(C)C4)c(C(=O)O)cc1OC (centres undefined)
CN(CCCNC(=O)CCCOc1cc(=O)n(C)c2ccccc12)Cc1ccccc1
O=S(=O)(NCC1NCCc2ccccc21)c1ccccc1 (centres undefined)
Cc1cc(C)c2c(=O)n(CC(=O)Nc3cccc(Cl)c3C)sc2n1
O=C(Nc1ccnn1C1CCN(Cc2cc3ccccc3[nH]2)CC1)C1CCOC1 (centres undefined)
CC(Oc1ccc(Cl)cc1Cl)C(=O)N(C)c1ccccc1 (centres undefined)
O=C(C1=C[C@H](c2ccc(C(F)(F)F)cc2)C[C@H](OCCCCO)O1)N1CCOCC1
O=C(O)CCCN1C(=O)/C(=C\c2ccc(-c3nc4ccccc4s3)o2)SC1=S
O=c1c2ccccc2nc(COc2ccccc2)n1/N=C/c1cc([N+](=O)[O-])ccc1O
O=C(CCN1CCN(Cc2ccccc2)CC1)Nc1cccc(Br)c1
O=C(NC1CCCC1)c1cc2ccccc2o1
Cc1cc(/C=N/NC(=O)c2cccc([N+](=O)[O-])c2)c(C)n1-c1ccc(Cl)cc1Cl
CCN(CC)c1ncnc2sc3c(c12)CCC3
CC(=O)c1nn(-c2cccc(Br)c2)cc1C(=O)c1cccc2ccccc12
